Molecules are shown by their SMILES. This is part of a sample that, as a whole, favours compounds with a hit. Of some 83,000 tested, about 20% had one in any assay.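 Values shown are percent growth following 48 h exposure of cells in 96-well plates to a single concentration of compound; below 10 was considered active.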 Unmarked numbers belong to inactive results.

The test system of this experiment is EKVX NSCLC. The experiment can be described thus: NCI-60 one-dose screen, 48 h (100 = growth as untreated, 0 = no growth, -100 = all killed). The settings on record: 10 µM unless noted.
Consider `Cc1ccc(NC(=O)c2ccc(CN3CCN(C)CC3)cc2)cc1Oc1ccc(-c2[nH]nc3ncnc(N)c23)cc1`, for which the growth was 107%.

For the compound `CCCn1cnc2c(c1=N)C(c1ccc(Cl)cc1)c1sc3c(C)cccc3c1O2` (stereo not given), the growth was 42.7%.

On to `C=C(C=O)[C@@H]1CC[C@]2(C)[C@H](CC=C3[C@H]4[C@@H](C)[C@H](C)CC[C@]4(C(=O)OC)CC[C@]32C)[C@@]1(C)CCC#N`, for which the growth is 15.2%.

As to `NC(N)=Nc1ccc(Oc2cccc(NC(N)=Nc3ccc(I)cc3F)c2)cn1`, the growth was 63%.

As to `Cc1occc1-c1nc2s/c(=C/c3ccc(-c4cc(C(F)(F)F)ccc4Cl)o3)c(=O)n2n1`, the growth is 100%.

Regarding `COc1ccc(-c2cc(-c3ccc(Cl)cc3)c(C#N)c(=O)n2Cc2ccc(C(=O)O)cc2)cc1`, the growth is 98.2%.

Consider `O=C1[C@H]2Cc3c([nH]c4ccccc34)[C@@H](c3ccc(Cl)cc3)N2C(=O)CN1C1CCN(Cc2ccccc2)CC1`, for which the growth was 41.3%.

As for `COc1cc(-c2nn(C(C)(C)C)cc2-c2ccnc(NCCCNS(=O)(=O)c3ccc(C)cc3)n2)ccc1Cl`, the growth was 46.1%.

Take `CCCCNNC(=O)c1ccc(-c2cccc(F)c2F)cc1`: the growth was 45.3%.

On to `CC1(C)CC[C@]2(C(=O)N3CCOCC3)CC[C@]3(C)C(=CC[C@@H]4[C@@]5(C)C/C(=C/c6ccccn6)C(=O)C(C)(C)[C@@H]5CC[C@]43C)[C@@H]2C1`, for which the growth was 56.1%.

For `O=S(=O)(NCCNc1nccc(-n2cnc3ccccc32)n1)c1ccc(Br)cc1`, the growth is 83.4%.

In the case of `CC1(C)CC[C@]23CC[C@]4(C)[C@H](CC[C@@H]5[C@@]6(C)CCCN(CO)C(C)(C)[C@@H]6CC[C@]54C)[C@H]2[C@H]1OC3`, the growth was 90.9%.

As for `COc1ccc([C@H]2c3[nH]c4ccccc4c3C[C@H]3C(=O)N(C4CCN(Cc5c(Cl)cccc5Cl)CC4)CC(=O)N23)c(OC)c1`, the growth is 86.2%.

Consider `NS(=O)(=O)c1ccc(Nc2nc(Nc3ccccc3)nc3nnc(SCC(=O)NC4CCCCC4)n23)cc1`, for which the growth is 103%.

With `CCN(CC)c1cn(-c2ccc(S(N)(=O)=O)cc2)nn1`, the growth was 105%.

`O=[N+]([O-])c1cc(/C=N/Nc2nc(N/N=C/c3ccc(Cl)c([N+](=O)[O-])c3)nc(N3CCCCC3)n2)ccc1Cl`: the growth is 78%.

On to `CC(=O)Nc1cccc(Nc2nc(N[C@@H](C)c3ccccc3)c3ccccc3n2)c1`, for which the growth is 24%.

As to `COc1ccc(COc2ccc(/C=C3\C(=O)Nc4ccccc43)cc2OC)cc1`, the growth is 99.8%.

As to `CCNC(=O)Oc1ccc(/C(=C(/C)c2ccccc2)c2ccc(OCCN3CCCCCC3)cc2)cc1`, the growth was 52.4%.

Consider `COc1cc(/C=N/NC(=O)c2cn(C3CC3)c3c(OC)c(N4CC5CCCNC5C4)c(F)cc3c2=O)ccc1O` (stereo not given), for which the growth was 24.9%.

Regarding `CC(C)c1ccc(NCc2cn(-c3ccc(C(=O)O)cc3)nc2-c2cc(C(F)(F)F)cc(C(F)(F)F)c2)cc1`, the growth was 79.2%.

Consider `C[C@@H]1C[C@H]2C(=O)O[C@@H](C)C(NC(=O)[C@H](Cc3cc(F)cc(F)c3)NC(=O)Nc3ccc(Cl)cc3F)C(=O)N3CCC[C@H]3C(=O)N3CCCC[C@H]3C(=O)N[C@@H](CO)C(=O)N2C1` (stereo not given in full), for which the growth was 30.9%.

Take `CC(=O)O[C@@H]1C(=O)N(c2cnccn2)[C@H]1c1ccccc1[N+](=O)[O-]`: the growth was 58.7%.

As for `C=C1CC[C@@H]2[C@]3(C)COC(c4ccccc4)O[C@@H]3CC[C@@]2(C)[C@@H]1C/C=C1/C(=O)OC[C@H]1O` (stereo not given in full), the growth was 100%.

As to `Nc1nc(-c2cccc([N+](=O)[O-])c2)c(N=Nc2cccc([N+](=O)[O-])c2)s1`, the growth was 78.1%.

Take `Nc1cc(F)ccc1NC(=O)c1ccc(NC(=O)C/C=C/c2cccnc2)cc1`: the growth is 73%.

For `CCc1nn2c(C)cc(C)nc2c1Cc1ccc(/C=C/CN2CCN(CCOCCOCCN3CCN(C/C=C/c4ccc(Cc5c(CC)nn6c(C)cc(C)nc56)cc4)CC3)CC2)cc1`, the growth was 46.6%.

Turning to `COc1ccc(NC(=O)CSc2nnc(-c3ccc4nc(-c5ccccc5)[nH]c4c3)o2)cc1`, the growth is 94%.

With `COc1ccc(N2C(=O)c3cc(Cl)ccc3NC2SCc2ccccc2)cc1` (stereo not given), the growth is 91.6%.

With `O=C(CSc1nc2ccccc2c(=O)n1-c1ccccc1)Nc1ccc(-c2nc3ccc([N+](=O)[O-])cc3[nH]2)cc1`, the growth is 93.5%.

Regarding `O=C(NCCn1ccnc1)c1ccc(-c2nc3ccc4[nH]ncc4c3c3c2CCCC3)cc1`, the growth was 87.6%.

As to `CCCC(=O)NC(c1cccnc1)c1cc(C(C)(C)C)c2cccnc2c1O` (stereo not given), the growth is 21.7%.

Turning to `NC(N)=Nc1ccc(Oc2cccc(Nc3ccc(Cl)cc3)c2)cn1`, the growth is 16.1%.

For `O=C(CN1CCN(c2cc(=O)[nH]c3ccc(F)cc23)CC1)Nc1ccc(Cl)cc1`, the growth was 69.9%.

As for `C=C(C=O)[C@@H]1CC[C@]2(C)[C@H](C(=O)C=C3[C@H]4C[C@](C)(C(=O)OC)CC[C@]4(C)CC[C@]32C)[C@@]1(C)CCC#N`, the growth was 47.7%.
